Hits are enriched below; roughly 4.3% of the tested compounds scored in any of these assays.
uPA surface inh: inhibitors of cell surface uPA generation | Potency, µM (series often up to 38.3 µM), for the others: top-dose activity change, negative = inhibition, hits mostly inhibitors | 330,000 tested, 0.31% active | cell surface uPA generation assay, qHTS; active = well fitted inhibition curve with a large enough effect; inconclusive = small, poorly fitted or top-dose-only effect; inactive = no such curve, though single readings can be large or run the other way; tested in mouse RAW 264.7 cells; also: potency is read from the fitted curve at half-maximal effect; % is scaled to controls: 0 for no effect and ±100 for the full control effect; nearly all actives have a fitted effect of over 55% in size
Giardia killer: kills Giardia lamblia. Giardia lamblia trophozoite viability. activity change, % at 7.66 µM, hits read low. 340,000 tested, 0.15% active; in the data active = activity change below about -80%; inconclusive = between about -30% and that limit;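 also: parasites exposed to compound for two days anaerobically before the ATP read; % is scaled to controls: 0 for no effect and ±100 for the full control effect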
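Luminescence from cellular ATP indicates surviving trophozoites (100 cells/well) following 48 hrs anaerobic compound treatment at 37 deg C; signal develops 15-30 min at room temperature.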
SW480 rereplic: DNA re-replication induction in SW480 cells; Potency, µM (highest dose often 46.1 µM), for inactives: at the highest dose re-replication activation, actives largely listed as activators; SW480 DNA re-replication, Hoechst DNA content imaging, 48 h; 340,000 tested, 1.8% active; also: potency is read from the fitted curve at half-maximal effect; % of control where 0% means no effect; nearly all actives have a fitted effect of over 55% in size
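DNA re-replication was detected as more nuclei of elevated Hoechst intensity after 48 hr exposure to compound (23 nL pinned per well of 250 cells).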
MCF10A rereplic: induces DNA re-replication in MCF 10a normal breast cells; AID 624296; Potency, µM (series often up to 46.1 µM), without a hit: at the highest dose activity, positive = re-replication, usual class: activators; MCF 10A DNA re-replication, Hoechst nuclear intensity, 48 h; 350,000 tested, 2.9% active; also: potency is read from the fitted curve at half-maximal effect; % of control where 0% means no effect; nearly all actives have a fitted effect of over 50% in size
Starred values were filed as active, the others as inactive; ? = inconclusive; . = no result given; [ ] = remark or other dose. Unless noted, calls follow the shape of the dose curve; as a rule, active = well fitted activation curve with a large enough effect; inconclusive = small, poorly fitted or top-dose-only effect; inactive = no such curve, though single readings can be large or run the other way.

SMILES	uPA surface inh	Giardia killer	SW480 rereplic	MCF10A rereplic
COc1ccc(N=C2C(=S)N(c3ccc(OC)cc3)C(=NS(=O)(=O)c3ccccc3)N2c2ccccc2)cc1	-3.3%	-9.6	-0.9%	12.8%
Cc1ccc(C(=O)Nc2ccc(N3CCN(S(C)(=O)=O)CC3)cc2)cc1C	-1.0%	10.1	16.4µM*	?
O=C(Cc1ccccc1Cl)Nc1cccc(S(=O)(=O)N2CCCCCC2)c1	-1.1%	-10.2	-9.9%	?
O=C(CCc1ccccc1)NCC(c1ccco1)N1CCc2ccccc21 (configuration not stated)	3.16µM*	-7.4	18.4µM*	4.61µM*
CC(=O)c1sc(NC(=O)C2CCN(C(=O)c3ccc(F)cc3)CC2)nc1-c1ccccc1	11.0%	-5.5	16.1%	?
C(/Oc1ccccc1)=C1\Nn2c(nnc2-c2cc(-c3ccccc3)n[nH]2)S1	.	52.3	.	.
COc1ccc(NC(=O)C(C)N2c3cccc4cccc(c34)S2(=O)=O)cc1 (configuration not stated)	.	-1.2	3.7%	-22.7%
O=C(CCN1CCc2ccccc2CC1)c1ccc2c(c1)OCCO2	-11.5%	-5.4	13µM*	1.3µM*
CCOC(=O)CN1C=C(c2ccc3ccccc3n2)C(C[N+](=O)[O-])c2ccccc21 (configuration not stated)	5.7%	5.9	?	16.4µM*
CCn1c(/C=C/c2ccc(O)c(O)c2)nc2ccccc2c1=O	?	4.3	?	?
COc1cc(C2c3cc4c(cc3C(O)C3COCC23)OCO4)cc(OC)c1OC (configuration not stated)	-10.9%	-8.9	13µM*	?
COc1ccc(NS(=O)(=O)c2cc(OC)ccc2NC(=O)c2cc(C)oc2C)cc1	-14.2%	-1.2	13µM*	13µM*
Cn1c(=O)c2c(nc(OC3CCCCCC3)n2C)n(C)c1=O	-5.1%	-2.7	-7.6%	0.7%
Cc1ccc(-c2nc3ncccc3o2)cc1NC(=O)c1ccc([N+](=O)[O-])o1	-2.9%	-90.9*	2.06µM*	2.31µM*
Cc1c(C(=O)OCc2ccccc2)[nH]c2c1C(=O)CC(c1ccco1)C2 (configuration not stated)	1µM*	5.0	?	?
COc1cc(OC)c2c(-c3cccc(-c4cccc(C)c4)c3)cc(=O)oc2c1	3.16µM*	6.6	?	?
COc1ccc(Cl)cc1NC(=O)CN(C)CC(=O)N1CC(=O)Nc2ccccc21	15.5%	-15.7	5.7%	?
Cc1ccc(S(=O)(=O)n2cc(-c3ccccc3)c3ccccc32)cc1	1.12µM*	2.4	3.66µM*	35.5%
CC1(C)CC(=O)C2=C(C1)c1c(ccc3ncccc13)NC2c1cccs1 (configuration not stated)	-16.3%	-7.6	?	9.2µM*
CCCc1ncc(CN2CCCC(C(=O)Nc3ccc(-c4cccc(OC)c4)cc3)C2)cn1 (configuration not stated)	?	-3.4	?	11.4%
COc1ccccc1C(=O)Nc1ccc2c(c1)nc(CCNC(=O)c1ccccc1)n2C	-11.6%	-15.3	13µM*	6.51µM*
O=C(C1=NNCC1c1ccccc1)C1CO1 (configuration not stated)	?	-15.5	16.4µM*	23.1µM*
Cc1nn(CCC(=O)NNC(=S)Nc2ccc(F)cc2)c(C)c1Br	6.2%	6.5	8.0%	5.9%
CCO[C@H]1OC(C(=O)NCc2nc3ccccc3[nH]2)=C[C@@H](c2ccc(Br)cc2)[C@@H]1CCCO	1.5%	-17.5	6.8%	28.7%
C=C1C[C@H]2[C@@H]3C=C(C)C4=CC(=O)CC[C@]4(C)[C@H]3CC[C@]2(C)[C@@]1(OC(C)=O)C(C)=O	-6.8%	-27.2	-9.9%	9.1%
SMILES	uPA surface inh	Giardia killer	SW480 rereplic	MCF10A rereplic
CC1CCN(c2ccc(-c3cccc(NC(=O)C(F)(F)F)c3)nn2)CC1	-5.3%	-84.4*	-7.8%	-18.4%
COc1ccc(CNC(=O)c2cc3c(=O)n4ccccc4nc3n(Cc3cccnc3)c2=N)cc1	.	-5.5	18.5%	?
Cc1cc(C2CCCCC2)n(O)c(=O)c1	?	17.0	?	?
COc1ccc(C(NC(=O)CC(C)C)c2c(O)ccc3ccccc23)cc1 (configuration not stated)	-28.7%	-10.6	3.1%	?
Cc1cc(CC(C)CC(C)(C)C)n(O)c(=O)c1 (configuration not stated)	.	.	?	10.6µM*
CCCc1nc2oc3c(NCCCN(C)C)ncnc3c2c2c1CCCC2	-1.2%	-18.2	?	14.6µM*
COc1ccc(S(=O)(=O)NCc2ccccn2)cc1NC(=O)c1ccc(Cl)cc1	-11.8%	1.3	?	8.2µM*
O=C(CCS(=O)(=O)Cc1ccccc1)N1CCN(Cc2ccccc2)CC1	0.0%	-19.8	-5.9%	10.3µM*
O=C(COC(=O)Cc1ccccc1)NCc1ccc2c(c1)OCO2	-7.9%	-4.7	-2.0%	1.8%
CC(NS(=O)(=O)c1ccc(F)cc1)C(=O)Nc1ccc2c(c1)OCCO2 (configuration not stated)	-3.9%	18.5	20.6µM*	17.3%
CCn1ccnc1CN1CCc2c([nH]c3ccccc23)C1C1CCCCC1 (configuration not stated)	-4.3%	1.9	-2.6%	-4.1%
CCc1nnc(NC(=O)CSc2nnc3c(C)cc4c(C)ccc(C)c4n23)s1	-9.4%	-12.6	?	9.2µM*
O=C(/C=C/c1ccc(NC(=O)c2ccccc2-c2ccccc2C(=O)O)cc1)c1ccccc1	10.6%	-2.9	10.6%	?
N#Cc1nc(-c2cccc3ccccc23)oc1N1CCCCC1	3.5%	-3.4	?	8.9%
CCc1cc2c(COC(=O)c3cccc(NS(C)(=O)=O)c3)cc(=O)oc2cc1O	-2.8%	-8.2	27.9%	9.2µM*
CCC(=O)NC(c1ccc(C)cc1)c1ccc2cccnc2c1O (configuration not stated)	-14.2%	11.8	0.82µM*	?
Cc1ccc(-n2nc3cc(C)c(N)cc3n2)cc1	-11.0%	-28.0	?	18.4µM*
C[C@@H]1COC(=O)[C@@H](Cc2ccc(F)cc2)C/C=C\C[C@@H](CC(=O)NCCO)C(=O)N1	17.5%	6.8	0.2%	-26.6%
COc1ccc2c(C)nc(Nc3nc(C)c(C)c(=O)[nH]3)nc2c1	-0.7%	13.2	19.1%	17.2%
COc1ccc(NC(=O)c2sc3nc(N4CCOCC4)c4c(c3c2N)CC(C)(C)OC4)cc1	4.0%	-7.5	25.5%	9.9%
Cc1cccnc1NC(=O)C1CCCN1S(=O)(=O)c1ccc(Cl)cc1 (configuration not stated)	-0.2%	11.6	4.0%	13.2%
CNc1ccc(C(=O)Oc2cc(O/N=[N+](\[O-])N(C)C)c([N+](=O)[O-])cc2[N+](=O)[O-])cc1	.	-9.7	.	.
O=c1cc(N2CCN(Cc3ccccc3)CC2)[nH]c(=O)n1Cc1ccc(F)cc1	.	-20.2	0.9%	-3.1%
Cc1ccc(S(=O)(=O)N2CCN(c3ccnc(-c4cccs4)n3)CC2)cc1	.	-21.5	.	.
Cc1cc(N2CCCC2)nc2ccc(NC(=S)NCCCN3CCC(C)CC3)cc12	-4.7%	11.0	?	18.4µM*
SMILES	uPA surface inh	Giardia killer	SW480 rereplic	MCF10A rereplic
CCCCn1nc(NC(=O)COC)c2cc3cc(OC)ccc3nc21	11.3%	0.0	14.6µM*	8.6%
O=c1c2ccccc2nc(/C=C/c2cccc(Br)c2)n1CCCO	-5.2%	-9.0	?	?
CN(C)CCCNc1cc(Cl)c(S(=O)(=O)N2CCCCC2)cc1C(=O)O	15.1%	2.4	-2.6%	2.59µM*
Cc1nc([N+](=O)[O-])c(Br)n1CC(=O)c1ccccc1	-18.2%	-9.4	?	?
Cc1ccc2nc(N(CCN(C)C)C(=O)/C=C/c3cccs3)sc2c1	-2.9%	-0.8	?	25.9µM*
Cc1ccc(NC(=O)CN(C)C(=O)Cn2ncc(Cl)c(Cl)c2=O)cc1	?	-1.7	?	3.26µM*

High-throughput results from PubChem BioAssay.
